MITF primary = MITF inhibitors, primary screen, biochemical, AlphaScreen, human. 650,000 tested, 0.91% active. Microphthalmia-associated transcription factor (Homo sapiens), O75030. inhibition, % at 2.6 µM. AlphaScreen MITF homodimerization, bead proximity signal; in the data active means inhibition above about 50%
TEAD-YAP block = TEAD-YAP interaction inhibition, primary screen, TEAD-YAP interaction inhibitor project, luminescence, HEK-TIYL cells; TEAD-Gal4/YAP UAS-luciferase luminescence; inhibition, % at 9.12 µM; 640,000 tested, 1.4% active; in the data active means inhibition above about 32%
FBW7 activator = FBW7 E3 ligase activators, primary screen, biochemical, AlphaScreen, human; F-box/WD repeat-containing protein 7 (Homo sapiens), Q969H0; AlphaScreen FBW7–phospho-cyclin E peptide binding, activator screen; normalized activity (activation), % at 26.1 µM; 650,000 tested, 0.13% active; AID 1259310, 2017; in the data active means normalized activity above about 1.9%;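 further: purified mutant Fbw7 with reduced substrate affinity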
GPR151 ag = activators of human GPR151, primary screen, cell-based, PathHunter beta-arrestin, luminescence; 650,000 tested, 1% active; PathHunter beta-arrestin GPR151 cells; G-protein coupled receptor 151 (Homo sapiens), Q8TDV0; activation, % at 11.2 µM; in the data active means activation above about 4.9%
Target sequence (Q8TDV0 whole entry, looked up): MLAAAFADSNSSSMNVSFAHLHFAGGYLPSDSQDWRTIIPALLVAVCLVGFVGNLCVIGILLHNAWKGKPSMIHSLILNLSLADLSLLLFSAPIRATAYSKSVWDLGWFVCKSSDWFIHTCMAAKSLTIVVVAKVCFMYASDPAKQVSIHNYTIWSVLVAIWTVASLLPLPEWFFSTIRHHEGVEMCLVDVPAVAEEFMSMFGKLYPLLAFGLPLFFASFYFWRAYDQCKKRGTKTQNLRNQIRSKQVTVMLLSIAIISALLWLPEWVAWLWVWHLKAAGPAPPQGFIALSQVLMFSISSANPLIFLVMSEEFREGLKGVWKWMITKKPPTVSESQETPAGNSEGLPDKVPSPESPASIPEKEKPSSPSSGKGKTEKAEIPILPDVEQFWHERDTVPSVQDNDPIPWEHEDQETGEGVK
Of the large screens only hits and unclear results are named; the others gave an inactive call. An excerpt weighted towards active compounds, which were near 3.5% of everything screened.

Cc1nn(C)c(C)c1-c1nc(NCCc2ccc(O)cc2)c2ncn(-c3ccsc3)c2n1	TEAD-YAP block 56
CCC(C)NCCOc1ccc(OC)cc1 (stereo not given)	none
C=C1c2cccc(O)c2C(O)=C2C(=O)C3(O)C(O)=C(C(N)=O)C(=O)C(N(C)C)C3C(O)C12 (stereo not given)	MITF primary 111
Cc1ccc2c(c1)sc(=NC(=O)c1cccs1)n2C	TEAD-YAP block 74
Oc1c(C(c2cccs2)N2CCOCC2)ccc2cccnc12 (stereo not given)	MITF primary 61, TEAD-YAP block 77
CCc1ccc(NC(=O)c2nn3c(C(F)(F)F)cc(-c4ccccc4)nc3c2Cl)cc1	none
C#C[C@]1(O)CC[C@H]2[C@@H]3CCC4=CC(=O)CC[C@@H]4[C@H]3CC[C@@]21C	none (no result: TEAD-YAP block)
COc1cc(NC(=O)c2cnc3sc4ccccc4n3c2=O)cc(OC)c1OC	none
Cc1cc2c(=O)n(CC(=O)NCC(=O)O)cnc2s1	none
NC(=O)c1c(NC(=O)/C=C/c2ccccc2)sc2c1CCC2	none
CCN1CCN(CC(=O)N/N=C/c2ccc(Cl)cc2)CC1	none
COc1ccc(-n2ncc3c(N4CCCCCC4)ncnc32)cc1	TEAD-YAP block 96.8
COc1ccccc1C(=O)N1CCN(Cc2ccc3c(c2)OCO3)CC1	none
CSc1ccc2nc(N3CCN(C(=O)CN(C)S(C)(=O)=O)CC3)sc2c1	none
OC(c1cn2cc(-c3ccccc3)nc2s1)(C(F)(F)F)C(F)(F)F	TEAD-YAP block 55
COc1ccccc1C(=O)Nc1ccnn1C1CCN(Cc2cccc(C(C)=O)c2)CC1	none
CCc1ccc(C(=O)COC(=O)c2ccccc2[N+](=O)[O-])cc1	TEAD-YAP block 54.7
O=C(O)CCCN1C(=O)/C(=C/c2ccccc2F)SC1=S	TEAD-YAP block 54
O=C(NCCc1ccc(O)cc1)c1cccc(-c2ccc(N3CCOCC3)nc2)n1	TEAD-YAP block 46
COC(=O)c1cc(C(=O)N2CCN(c3ccccc3OC)CC2)cc([N+](=O)[O-])c1	TEAD-YAP block 64
COc1cc(Nc2nc(Nc3ccccc3)c3ncn(-c4ccsc4)c3n2)cc(OC)c1OC	none
O=C(COC(=O)c1ccc([N+](=O)[O-])o1)NC(=O)Nc1ccc2c(c1)OCCO2	TEAD-YAP block 37
CN(Cc1ccccc1)CC(O)COc1ccc(CNCC2CCOCC2)cc1 (stereo not given)	none
NC(=O)c1ccc(-c2nc(NC3CC3)c3ncn(-c4ccsc4)c3n2)cc1	none
Cc1cnc(Nc2ccc(-n3cnc(N4CCOCC4)n3)cc2)cc1Nc1ccccc1C(N)=O	TEAD-YAP block 82.1
CCN(CC)c1nc(Nc2ccc(N3CCOCC3)cc2)nc(Nc2ccc(-n3ccnc3)cc2)n1	TEAD-YAP block 65
C=CCn1c(=NC(=O)C2=COCCO2)sc2cccc(OC)c21	none
COc1ccc(CNCCC2CCC(=O)N2Cc2cccc(C)c2)cc1 (stereo not given)	none
Cc1cc(=O)oc2c1ccc1oc(C(=O)c3ccccc3)c(C)c12	TEAD-YAP block 48.6
N#Cc1c(-c2ccccc2)cc(-c2ccccc2)nc1SCc1ccc(Cl)c(Cl)c1	none
O=C(O)Cc1c(Cl)sc2ccccc12	none
COc1ccc(Cl)cc1Nc1ncnc2c1cnn2-c1ccccc1	none
O=C(NC1(C(F)(F)F)NC(=O)N(c2ccc(F)cc2)C1=O)c1ccc(F)cc1 (stereo not given)	none
Cn1c(=O)c2c(nc(Cl)n2Cc2cccc(C(F)(F)F)c2)n(C)c1=O	TEAD-YAP block 37
O=C(COc1ccc(Oc2ccccc2)cc1)NCc1cn2ccccc2n1	TEAD-YAP block 55
COc1ccc(NC(=O)COc2ccc(C(C)C)cc2)c(OC)c1	FBW7 activator 2.1
COc1cc(CC(=O)OCC(=O)c2ccc(Br)cc2)cc(OC)c1OC	TEAD-YAP block 59.2
Cc1ccc(CC(=O)N/N=C/c2ccc3c(c2)OCO3)cc1	none
CC(C)CCNC(=O)CSc1nc(Nc2ccc3c(c2)OCO3)c2ccccc2n1	none
O=C(Nc1ccc2c(c1)CN(C(=O)Cc1ccsc1)CC2)C1CCCO1 (stereo not given)	none
COc1ccc(N2C(=O)/C(=C/C=C/c3ccco3)C(=O)NC2=S)c(OC)c1	MITF primary 76.4
CCCOC(=O)C1=C(C)NC2=C(C(=O)CC(c3ccc(OC)c(OC)c3)C2)C1c1ccc(Br)cc1 (stereo not given)	none
CCOc1ccc(-n2c(-c3ccccc3)c[n+]3c2CCC3)cc1	TEAD-YAP block 49

Compound activity (PubChem)
